Measurements: the supplement of paper PMC11001985

What follows are targets tested with C#CCNC(=O)CCSSCCC(=O)NCCc1ccc(C=O)c(C=O)c1 (assay: lysine labeling ratio R10:1 (500 µM / 50 µM probe), SILAC-ABPP in living cells; higher = lower intrinsic lysine reactivity toward the probe, active = 2 or less). Conditions: HeLa; probe concentrations 500 vs 50 µM.
In short: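 Living SILAC light and heavy HeLa cells in PBS at room temperature were treated with an alkyne-tagged, disulfide-linked lysine probe at 50 µM or 500 µM, with forward and reverse label swaps. The mixed lysates were clicked to biotin-azide, digested with trypsin, captured on neutravidin, released with DTT, alkylated and run by LC-MS/MS on a TIMS-TOF Pro. R for each lysine is the filtered median high-probe/low-probe MS1 peptide ratio, taken again as the median over forward and reverse replicates. Any value above 20 is set to 20.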

Chain of UniProt P35579 (P35579 whole entry): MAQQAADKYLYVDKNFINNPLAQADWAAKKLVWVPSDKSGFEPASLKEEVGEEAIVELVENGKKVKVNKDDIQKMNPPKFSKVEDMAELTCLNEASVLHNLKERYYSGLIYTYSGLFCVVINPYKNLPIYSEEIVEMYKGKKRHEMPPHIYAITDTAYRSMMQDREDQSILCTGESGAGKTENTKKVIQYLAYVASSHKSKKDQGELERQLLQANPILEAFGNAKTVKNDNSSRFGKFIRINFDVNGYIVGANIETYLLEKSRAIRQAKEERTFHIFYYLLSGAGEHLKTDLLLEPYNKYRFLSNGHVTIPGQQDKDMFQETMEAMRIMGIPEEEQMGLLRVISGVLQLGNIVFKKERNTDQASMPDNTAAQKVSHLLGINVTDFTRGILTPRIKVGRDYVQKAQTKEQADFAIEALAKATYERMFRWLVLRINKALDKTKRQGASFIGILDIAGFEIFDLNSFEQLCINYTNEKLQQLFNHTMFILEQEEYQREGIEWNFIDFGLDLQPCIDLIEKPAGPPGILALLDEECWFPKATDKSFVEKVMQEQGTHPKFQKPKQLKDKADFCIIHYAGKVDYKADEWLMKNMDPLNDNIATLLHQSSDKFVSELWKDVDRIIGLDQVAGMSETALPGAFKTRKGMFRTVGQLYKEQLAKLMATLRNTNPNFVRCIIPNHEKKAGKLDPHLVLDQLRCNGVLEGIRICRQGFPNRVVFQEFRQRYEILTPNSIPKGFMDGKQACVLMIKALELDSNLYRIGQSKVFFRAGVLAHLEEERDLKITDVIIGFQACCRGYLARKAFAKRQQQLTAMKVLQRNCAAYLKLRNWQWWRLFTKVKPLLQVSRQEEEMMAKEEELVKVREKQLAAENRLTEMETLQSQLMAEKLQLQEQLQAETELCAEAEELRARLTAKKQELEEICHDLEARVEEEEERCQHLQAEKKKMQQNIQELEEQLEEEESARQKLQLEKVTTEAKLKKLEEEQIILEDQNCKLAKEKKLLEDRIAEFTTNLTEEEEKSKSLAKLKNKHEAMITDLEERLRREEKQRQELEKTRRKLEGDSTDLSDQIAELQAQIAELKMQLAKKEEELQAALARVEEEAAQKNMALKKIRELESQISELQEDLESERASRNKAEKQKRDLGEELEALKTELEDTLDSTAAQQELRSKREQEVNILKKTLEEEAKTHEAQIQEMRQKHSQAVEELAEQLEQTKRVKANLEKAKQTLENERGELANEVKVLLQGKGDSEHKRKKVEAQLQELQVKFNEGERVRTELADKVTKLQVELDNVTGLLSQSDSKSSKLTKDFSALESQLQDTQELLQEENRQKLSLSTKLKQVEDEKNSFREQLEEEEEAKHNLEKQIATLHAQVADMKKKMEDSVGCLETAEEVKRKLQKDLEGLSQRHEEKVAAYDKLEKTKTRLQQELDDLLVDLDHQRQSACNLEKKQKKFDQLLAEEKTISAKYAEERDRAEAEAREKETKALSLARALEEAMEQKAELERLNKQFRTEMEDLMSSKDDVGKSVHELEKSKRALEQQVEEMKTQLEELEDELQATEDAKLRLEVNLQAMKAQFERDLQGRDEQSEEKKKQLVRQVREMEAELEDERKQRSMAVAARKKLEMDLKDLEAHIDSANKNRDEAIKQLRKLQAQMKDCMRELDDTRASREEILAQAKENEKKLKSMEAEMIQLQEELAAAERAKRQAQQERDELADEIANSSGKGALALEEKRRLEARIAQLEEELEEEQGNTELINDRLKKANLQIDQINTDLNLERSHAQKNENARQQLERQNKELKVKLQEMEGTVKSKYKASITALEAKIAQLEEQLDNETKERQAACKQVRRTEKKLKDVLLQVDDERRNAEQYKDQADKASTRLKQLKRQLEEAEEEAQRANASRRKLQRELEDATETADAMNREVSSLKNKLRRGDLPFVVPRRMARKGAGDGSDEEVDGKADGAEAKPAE
Chain of UniProt P14625 (P14625 whole entry): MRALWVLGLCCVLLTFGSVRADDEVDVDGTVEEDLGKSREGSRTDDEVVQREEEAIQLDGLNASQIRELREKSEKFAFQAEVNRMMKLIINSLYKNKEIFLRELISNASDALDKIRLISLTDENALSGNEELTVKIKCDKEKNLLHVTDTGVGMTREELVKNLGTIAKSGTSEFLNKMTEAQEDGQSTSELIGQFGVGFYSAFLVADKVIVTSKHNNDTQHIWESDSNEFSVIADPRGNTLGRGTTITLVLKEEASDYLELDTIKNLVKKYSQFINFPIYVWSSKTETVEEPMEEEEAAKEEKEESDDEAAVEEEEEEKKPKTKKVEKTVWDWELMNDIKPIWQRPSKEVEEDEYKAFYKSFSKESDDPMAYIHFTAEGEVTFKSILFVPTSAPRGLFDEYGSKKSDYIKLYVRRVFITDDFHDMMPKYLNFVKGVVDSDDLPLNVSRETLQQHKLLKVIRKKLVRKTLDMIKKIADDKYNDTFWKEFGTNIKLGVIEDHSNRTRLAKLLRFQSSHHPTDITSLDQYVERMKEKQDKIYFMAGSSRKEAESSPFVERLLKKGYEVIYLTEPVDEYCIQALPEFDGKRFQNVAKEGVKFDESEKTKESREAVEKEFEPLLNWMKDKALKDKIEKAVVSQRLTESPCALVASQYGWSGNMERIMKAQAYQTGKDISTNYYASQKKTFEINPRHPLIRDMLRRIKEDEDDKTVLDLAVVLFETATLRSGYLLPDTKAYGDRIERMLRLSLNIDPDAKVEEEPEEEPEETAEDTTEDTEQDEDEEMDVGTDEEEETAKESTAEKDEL
Chain of UniProt Q07065 (Q07065 whole entry): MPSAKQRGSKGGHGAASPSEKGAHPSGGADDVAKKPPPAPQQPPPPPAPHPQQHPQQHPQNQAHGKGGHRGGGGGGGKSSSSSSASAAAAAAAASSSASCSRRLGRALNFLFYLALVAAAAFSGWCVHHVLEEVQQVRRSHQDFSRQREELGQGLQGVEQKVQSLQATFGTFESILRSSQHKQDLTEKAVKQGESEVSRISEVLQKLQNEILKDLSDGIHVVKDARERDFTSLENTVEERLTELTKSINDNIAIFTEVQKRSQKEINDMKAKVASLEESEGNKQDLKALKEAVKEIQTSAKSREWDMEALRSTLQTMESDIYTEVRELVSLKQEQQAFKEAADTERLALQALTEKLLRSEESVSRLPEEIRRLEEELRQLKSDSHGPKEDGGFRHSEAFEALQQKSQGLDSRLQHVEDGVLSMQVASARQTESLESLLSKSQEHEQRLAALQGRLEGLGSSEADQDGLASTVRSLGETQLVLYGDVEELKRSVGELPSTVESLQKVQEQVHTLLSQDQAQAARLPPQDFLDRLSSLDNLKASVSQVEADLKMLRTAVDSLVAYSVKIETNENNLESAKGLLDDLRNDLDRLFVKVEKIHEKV
Chain of UniProt P05556 (P05556 whole entry): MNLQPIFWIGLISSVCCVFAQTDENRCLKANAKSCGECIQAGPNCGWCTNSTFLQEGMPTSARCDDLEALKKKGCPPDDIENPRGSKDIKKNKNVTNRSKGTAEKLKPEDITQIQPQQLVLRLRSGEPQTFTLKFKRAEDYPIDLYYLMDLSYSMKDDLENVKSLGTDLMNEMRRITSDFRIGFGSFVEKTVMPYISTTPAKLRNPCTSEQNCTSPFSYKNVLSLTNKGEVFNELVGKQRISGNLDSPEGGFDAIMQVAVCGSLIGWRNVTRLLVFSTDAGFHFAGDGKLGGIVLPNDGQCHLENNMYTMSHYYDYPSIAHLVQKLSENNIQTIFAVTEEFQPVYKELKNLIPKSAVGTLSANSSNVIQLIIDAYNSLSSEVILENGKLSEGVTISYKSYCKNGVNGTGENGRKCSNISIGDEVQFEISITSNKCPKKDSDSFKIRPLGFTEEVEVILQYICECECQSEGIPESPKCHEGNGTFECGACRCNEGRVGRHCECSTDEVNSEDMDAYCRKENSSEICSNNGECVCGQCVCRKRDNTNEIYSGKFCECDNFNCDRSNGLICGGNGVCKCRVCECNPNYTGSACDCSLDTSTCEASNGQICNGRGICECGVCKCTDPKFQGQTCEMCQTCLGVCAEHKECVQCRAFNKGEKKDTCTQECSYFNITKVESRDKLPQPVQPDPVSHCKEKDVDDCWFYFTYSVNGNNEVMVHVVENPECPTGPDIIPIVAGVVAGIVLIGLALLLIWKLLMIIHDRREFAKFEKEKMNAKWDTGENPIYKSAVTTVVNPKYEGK
Chain of UniProt P60903 (P60903 whole entry): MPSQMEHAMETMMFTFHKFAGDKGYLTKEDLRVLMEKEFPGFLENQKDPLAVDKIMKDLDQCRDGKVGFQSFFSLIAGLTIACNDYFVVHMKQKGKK
Chain of UniProt P05787 (P05787 whole entry): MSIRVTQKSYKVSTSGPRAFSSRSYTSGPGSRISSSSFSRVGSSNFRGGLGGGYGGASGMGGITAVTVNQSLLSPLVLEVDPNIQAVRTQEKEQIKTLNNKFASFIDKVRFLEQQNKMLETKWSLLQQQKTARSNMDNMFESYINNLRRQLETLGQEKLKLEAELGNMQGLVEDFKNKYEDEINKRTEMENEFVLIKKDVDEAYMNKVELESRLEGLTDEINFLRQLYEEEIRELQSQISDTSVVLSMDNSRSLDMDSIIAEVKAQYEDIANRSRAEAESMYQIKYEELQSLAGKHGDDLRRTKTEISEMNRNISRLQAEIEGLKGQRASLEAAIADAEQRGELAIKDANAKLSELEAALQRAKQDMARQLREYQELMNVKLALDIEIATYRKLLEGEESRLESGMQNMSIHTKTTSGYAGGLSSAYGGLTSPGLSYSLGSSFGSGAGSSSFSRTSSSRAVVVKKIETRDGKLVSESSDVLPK
Chain of UniProt P00387 (P00387 whole entry): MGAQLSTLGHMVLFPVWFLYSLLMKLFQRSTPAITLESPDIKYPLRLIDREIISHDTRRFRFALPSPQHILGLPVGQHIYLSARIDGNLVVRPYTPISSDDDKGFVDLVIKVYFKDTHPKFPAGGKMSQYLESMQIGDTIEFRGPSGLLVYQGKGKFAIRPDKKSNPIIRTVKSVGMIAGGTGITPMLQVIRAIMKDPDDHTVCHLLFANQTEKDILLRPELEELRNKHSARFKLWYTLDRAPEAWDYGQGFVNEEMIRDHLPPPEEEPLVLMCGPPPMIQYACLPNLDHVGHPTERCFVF

“EPHB4 (lysine site: K486) (UniProt P54760)” was tested. Which “lysine labeling ratio R10:1” value did it give?
The value was 4.21 (inactive).

“RPL28 (lysine site: K84) (UniProt P46779)” was tested. Which “lysine labeling ratio R10:1” value did it give?
The value was 2.27 (inactive).

“ITGA5 (lysine site: K910) (UniProt P08648)” was tested. Which “lysine labeling ratio R10:1” value did it give?
Its value is 3.88 (inactive).

For “CKAP4 (lysine site: K191) (UniProt Q07065)”, which “lysine labeling ratio R10:1” value is on record?
The value was 2.86 (inactive).

How did the “lysine labeling ratio R10:1” value turn out when UniProt P05787 (lysine site: K207) was run?
Its value is 3.47 (inactive).

UniProt P26639 (lysine site: K319) was tested. Which “lysine labeling ratio R10:1” value did it give?
The value was 2.46 (inactive).

“IGF2R (lysine site: K1104) (UniProt P11717)” was tested. Which “lysine labeling ratio R10:1” value did it give?
Its value is 3.26 (inactive).

With “ITGB1 (lysine site: K136) (UniProt P05556)” as the target, how does the “lysine labeling ratio R10:1” value read?
Its value is 1.75 (active).

Which “lysine labeling ratio R10:1” value does the source give for “CELSR2 (lysine site: K2001) (UniProt Q9HCU4)” here?
The value was 1.5 (active).

With UniProt Q99623 (lysine site: K216) as the target, how does the “lysine labeling ratio R10:1” value read?
The value was 2.79 (inactive).

Which “lysine labeling ratio R10:1” value does the source give for “MYH9 (lysine site: K1867) (UniProt P35579)” here?
The value was 2.53 (inactive).

How did the “lysine labeling ratio R10:1” value turn out when “RBMX (lysine site: K150) (UniProt P38159)” was run?
Its value is 16.9 (inactive).

For “SPTAN1 (lysine site: K2195) (UniProt Q13813)”, which “lysine labeling ratio R10:1” value is on record?
Its value is 1.91 (active).

With “MYH9 (lysine site: K1338) (UniProt P35579)” as the target, how does the “lysine labeling ratio R10:1” value read?
The value was 1.98 (active).

Which “lysine labeling ratio R10:1” value does the source give for “S100A10 (lysine site: K57) (UniProt P60903)” here?
The value was 2.66 (inactive).

Which “lysine labeling ratio R10:1” value does the source give for “ENO1 (lysine site: K406) (UniProt P06733)” here?
Its value is 10 (inactive).

Which “lysine labeling ratio R10:1” value does the source give for UniProt Q86V81 (lysine site: K235) here?
Its value is 2.42 (inactive).

For “ROBO1 (lysine site: K137) (UniProt Q9Y6N7)”, which “lysine labeling ratio R10:1” value is on record?
The value was 5.8 (inactive).

How did the “lysine labeling ratio R10:1” value turn out when “CD109 (lysine site: K86) (UniProt Q6YHK3)” was run?
The value was 1.68 (active).

With “SCARB2 (lysine site: K129) (UniProt Q14108)” as the target, how does the “lysine labeling ratio R10:1” value read?
Its value is 5.93 (inactive).

Which “lysine labeling ratio R10:1” value does the source give for “LGALS1 (lysine site: K130) (UniProt P09382)” here?
Its value is 2.14 (inactive).

“HSP90B1 (lysine site: K75) (UniProt P14625)” was tested. Which “lysine labeling ratio R10:1” value did it give?
The value was 1.47 (active).

For “CYB5R3 (lysine site: K164) (UniProt P00387)”, which “lysine labeling ratio R10:1” value is on record?
The value was 1.79 (active).
